Data published in PubChem BioAssay (NCI).
This is part of a sample that, as a whole, favours compounds with a hit. Of some 79,000 tested, about 15% had one in any assay. Unmarked numbers belong to inactive results. The source made the active and inactive calls. No stated cut-off is given here; in the data, active means growth inhibition above about 70%; inactive means the rest.

test: NCI Yeast Anticancer Drug Screen. Data for the rad50 strain (AID 155);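 further: 0% = growth of vehicle-only cultures of the same strain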; details: S. cerevisiae rad50 strain growth inhibition; at 5.0 µM (retest, dose inferred, filed as 0.5); active compounds read high
In short: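 Inhibition values express reduced yeast growth in compound-treated cultures relative to vehicle-treated controls.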

Row | SMILES | growth inhibition
1 | Oc1ccc(/C=N/NC(=S)Nc2ccccc2)nc1 | 1%
2 | CN(C)COC(=S)SCN(C)C | 98% (active)
3 | Cc1cc2cc3c(c(C(=O)O)c2o1)C(=O)c1ccc2ccccc2c1C3 | 15%
4 | O=C1CC(=S)NC(=S)N1 | -2%
5 | O=[N+]([O-])c1cc(I)c(O)c(/C=N/NS(=O)(=O)c2ccc(Cl)cc2)c1 | -3%
6 | CCC1CCC(CC)C1=O (stereo unspecified) | 1%
7 | Cc1cc(O)c2c(c1)C(=O)c1c(c(O)cc(O)c1-c1c(O)cc(O)c3c1C(=O)c1cc(C)cc(O)c1C3=O)C2=O | 14%
8 | CCC(=O)Sc1ccccc1C(=O)Nc1ccc(Cl)cc1 | 18%
9 | COc1cccc(CC2N(S(=O)(=O)c3ccc(C)cc3)CCC23C(=O)Nc2ccccc23)c1OC (stereo unspecified) | 10%
10 | Cc1occc1C(=S)Nc1ccc(Cl)c(C(=O)OCC(C)C)c1 | 28%
11 | CCOC(=O)c1ccc([N+](=O)[O-])o1 | 5%
12 | Nc1ccc(S(=O)(=O)O)c2cccc(S(=O)(=O)O)c12 | -2%
13 | Cn1c2ccccc2c2nnc(N/N=C/c3ccccn3)nc21 | 26%
14 | C#CC(NCCC(C)CC(C)(C)C)C(C)C (stereo unspecified) | -4%
15 | C/C(=N/Nc1ccccc1)C(=O)O | 18%
16 | CCCCCCCCCCCCCCOC(=O)C(N)Cc1ccc(O)cc1 (stereo unspecified) | 7%
17 | O=C(Nc1ccc(S(=O)(=O)NC2CCCCC2)cc1)OCc1ccccc1 | 91% (active)
18 | NC1CCCCC1N.O=S(=O)([O-])CCCN1CCN(CCO)CC1.O=S(=O)([O-])CCCN1CCN(CCO)CC1.[Pt+4] | 8%
19 | CCCCCCCNc1ccc2c(cc1=O)C(NC(C)=O)CCc1cc(OC)c(OC)c(OC)c1-2 (stereo unspecified) | 17%
20 | Cc1ccc(NC(=O)c2cc3ccccc3c(N=Nc3cc(S(=O)(=O)O)ccc3O)c2O)c(C)c1 | 33%
21 | O=C(O)/C(Cl)=C(\Cl)C(=O)Nc1cccc(C(F)(F)F)c1 | 65%

same assay, conditions: S. cerevisiae rad50 strain growth inhibition; at 50.0 µM (retest, dose inferred, filed as 5.0); active compounds read high

Row | SMILES | growth inhibition
22 | CCCNC(=O)OCc1ccc(NCCN(CC)CC)c2c(=O)c3ccccc3sc12 | 17%
23 | COc1cc(C(c2cc3c(cc2O)OCO3)N2CCCCC2)cc(OC)c1OC (stereo unspecified) | 13%
24 | Cc1cc2c(cc1Cl)Sc1nnc(C)n1S2(=O)=O | 81% (active)
25 | O=C(Oc1cccc2cccnc12)c1ccccc1 | 97% (active)
26 | CCCCCCN(CCCCCC)CCC(=O)c1ccc2cc(Br)c3ccccc3c2c1 | 85% (active)
27 | Cc1c2cc(Cl)ccc2cc2c1ccc1ccccc12 | 5%
28 | O=C1OC(CCCl)(c2ccccc2)CC1CN1CCOCC1 (stereo unspecified) | 81% (active)
29 | CCOC(=N)CCCSSc1ccc(N=[N+]=[N-])cc1 | 99% (active)
30 | Cc1[nH]c2ccccc2c1/C=C1\C(=O)C2CCC1C2 (stereo unspecified) | 75% (active)
31 | O=C(O)c1ccc2c3c(ncnc13)-c1ccccc1C2=O | 96% (active)
32 | CCNCCNc1cc(O)c2c(c1O)C(=O)c1ccccc1C2=O | 98% (active)
33 | Nc1nc(N)c2nc(CNc3ccc(C(=O)NC(CCC(=O)O)C(=O)O)cc3)cnc2n1 (stereo unspecified) | 30%
34 | COc1ccccc1OC(=O)Oc1ccccc1OC | 19%
35 | NNC(=O)c1c(SCc2ccccc2)nc2c3ccccc3ccn12 | 93% (active)
36 | N#CC1Oc2ccccc2N1C(=O)c1ccccc1 (stereo unspecified) | 12%
37 | O=C1C2=Cc3ccccc3CCN2c2ccccc21 | 4%
38 | Cc1cc([N+](=O)[O-])cc(Cl)c1O | 51%
39 | Cc1c(Cl)cccc1N=NC(=O)NNc1cccc(Cl)c1C | 96% (active)
40 | CCC[CH2][Sn]1([CH2]CCC)[O]C(=O)CN=Cc2c(ccc3ccccc23)[O]1 | 47%
41 | Oc1ccc(/C=N/NC(=S)Nc2ccccc2)nc1 | 53%

Row | SMILES | growth inhibition
42 | CN(C)COC(=S)SCN(C)C | 98% (active)
43 | Cc1cc2cc3c(c(C(=O)O)c2o1)C(=O)c1ccc2ccccc2c1C3 | 99% (active)
44 | O=C1CC(=S)NC(=S)N1 | -6%
45 | O=[N+]([O-])c1cc(I)c(O)c(/C=N/NS(=O)(=O)c2ccc(Cl)cc2)c1 | 11%
46 | CCC1CCC(CC)C1=O (stereo unspecified) | 5%
47 | Cc1cc(O)c2c(c1)C(=O)c1c(c(O)cc(O)c1-c1c(O)cc(O)c3c1C(=O)c1cc(C)cc(O)c1C3=O)C2=O | 60%
48 | CCC(=O)Sc1ccccc1C(=O)Nc1ccc(Cl)cc1 | 43%
49 | COc1cccc(CC2N(S(=O)(=O)c3ccc(C)cc3)CCC23C(=O)Nc2ccccc23)c1OC (stereo unspecified) | 94% (active)
50 | Cc1occc1C(=S)Nc1ccc(Cl)c(C(=O)OCC(C)C)c1 | 59%
51 | CCOC(=O)c1ccc([N+](=O)[O-])o1 | 24%
52 | Nc1ccc(S(=O)(=O)O)c2cccc(S(=O)(=O)O)c12 | -2%
53 | Cn1c2ccccc2c2nnc(N/N=C/c3ccccn3)nc21 | 98% (active)
54 | C#CC(NCCC(C)CC(C)(C)C)C(C)C (stereo unspecified) | -62%
55 | C/C(=N/Nc1ccccc1)C(=O)O | 97% (active)
56 | CCCCCCCCCCCCCCOC(=O)C(N)Cc1ccc(O)cc1 (stereo unspecified) | 97% (active)
57 | O=C(Nc1ccc(S(=O)(=O)NC2CCCCC2)cc1)OCc1ccccc1 | 17%
58 | NC1CCCCC1N.O=S(=O)([O-])CCCN1CCN(CCO)CC1.O=S(=O)([O-])CCCN1CCN(CCO)CC1.[Pt+4] | 98% (active)
59 | CCCCCCCNc1ccc2c(cc1=O)C(NC(C)=O)CCc1cc(OC)c(OC)c(OC)c1-2 (stereo unspecified) | 96% (active)
60 | Cc1ccc(NC(=O)c2cc3ccccc3c(N=Nc3cc(S(=O)(=O)O)ccc3O)c2O)c(C)c1 | 85% (active)
61 | O=C(O)/C(Cl)=C(\Cl)C(=O)Nc1cccc(C(F)(F)F)c1 | 99% (active)
